Compounds with a hit are over-represented: about 12% of the library has one in this group of screens.
Sm TGR block: blocks Schistosoma mansoni thioredoxin glutathione reductase. Q962Y6. purified TGR, DTNB reduction, TNB absorbance 405 nm. Potency, µM (top dose mostly 114 µM), for the others: top-dose activity change, negative = inhibition, hits mostly inhibitors. 360,000 compounds, 3% hits. AID 485364; note: % is set by controls: 0 for no effect and ±100 for the full control effect; nearly all actives have a fitted effect of over 60% in size
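Kinetic colorimetric format: TGR-catalysed, NADPH-driven DTNB reduction monitored via TNB absorbance. Enzyme dispensed at 20 nM; compound exposure 15 min at room temperature before reaction start.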
SARS PLP yeast: SARS-CoV PLP inhibition in yeast; S. cerevisiae expressing SARS-CoV PLpro, growth rescue; Potency, µM (top dose mostly 32.9 µM), for inactives: at the top dose activity, positive = growth rescue, most hits filed as activators; 330,000 compounds, 0.19% hits; calls by dose curve; note: 0% is about no effect; nearly all actives have a fitted effect of over 55% in size
Pf growth 96h: P. falciparum growth inhibition at 96 hours | P. falciparum luciferase reporter growth, 96 h | Potency, µM (titrated, usually from 28.7 µM), for inactives: at the top dose activity change, negative = inhibition, actives largely listed as inhibitors | 320,000 compounds, 6.9% hits | AID 504834; note: % is set by controls: 0 for no effect and ±100 for the full control effect
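96 h incubation, 37 C, 5% CO2, of luciferase-reporter P. falciparum-infected RBCs (2% hematocrit, 0.05% parasitemia final) with test compounds; endpoint luminescence.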
AmpC detergent: blocks E. coli AmpC beta-lactamase in detergent assay. Potency, µM (doses to about 114 µM), for inactives: at the top dose activity change, negative = inhibition, usual class: inhibitors. 370,000 compounds, 0.041% hits. AmpC hydrolysis of nitrocefin, absorbance 480 nm, 0.01% Triton. P00811;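 note: 0% = no-compound wells and -100% = no-enzyme wells; nearly all actives have a fitted effect of over 25% in size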
Target sequence (P00811 whole entry, looked up): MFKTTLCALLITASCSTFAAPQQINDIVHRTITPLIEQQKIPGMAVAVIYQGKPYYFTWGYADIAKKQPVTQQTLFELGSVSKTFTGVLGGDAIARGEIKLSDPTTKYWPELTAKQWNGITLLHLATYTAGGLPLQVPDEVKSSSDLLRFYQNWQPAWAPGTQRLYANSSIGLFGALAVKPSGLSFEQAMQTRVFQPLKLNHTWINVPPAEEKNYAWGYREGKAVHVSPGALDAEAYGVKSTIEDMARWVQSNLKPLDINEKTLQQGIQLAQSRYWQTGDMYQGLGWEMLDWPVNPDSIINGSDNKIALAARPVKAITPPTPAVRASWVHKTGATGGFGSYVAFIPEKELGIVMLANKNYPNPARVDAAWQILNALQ
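20 mM phosphate pH 7.0 + 0.01% (detergent screen) or 0.0001% Triton X-100; 5.3 nM AmpC reagent; cpd preinc 15 min RT; nitrocefin (800 uM stock) to start; A480 q20 s × 4 min; Activity was normalised to no-enzyme and no-compound control wells.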
Pf growth 48h: inhibits P. falciparum growth in the first generation, 48 h; P. falciparum luciferase growth in erythrocytes, 48 h; Potency, µM (series often up to 28.7 µM), for the others: top-dose activity change, negative = inhibition, actives largely listed as inhibitors; 310,000 compounds, 5.9% hits; note: % is set by controls: 0 for no effect and ±100 for the full control effect
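Luminescence readout; reporter = integrated firefly luciferase in P. falciparum. RBC culture at 2% hematocrit, 0.1% parasitemia final, 37 C/5% CO2; decreased signal taken as growth inhibition.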
AmpC no deterg: inhibitors of E. coli AmpC beta-lactamase without detergent; AmpC nitrocefin hydrolysis, absorbance 480 nm, 0.0001% Triton; Potency, µM (highest dose often 57.1 µM), inactives show at the highest dose activity change, negative = inhibition, usual class: inhibitors; 330,000 compounds, 0.52% hits;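 note: plate controls were no compound for no effect and no enzyme for full effect; nearly all actives have a fitted effect of over 20% in size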
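AmpC (5.3 nM in the dispensed reagent) in 20 mM phosphate pH 7.0 with 0.01% (detergent screen) or 0.0001% Triton X-100 was preincubated with compounds for 15 min at room temperature. Nitrocefin was then added from an 800 uM solution, and hydrolysis was followed at 480 nm.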
* marks the source's active call; other numbers are inactive results; i = inactive; u = inconclusive; x = not tested or not shown. Unless noted, calls come from the whole dose curve; as a rule, active = well fitted curve in the direction sought with a large enough effect; inconclusive = small, poorly fitted or top-dose-only effect, or another doubt; inactive = no such curve, though single readings can be large; an effect the other way counts as inactive or inconclusive. Potency is the fitted concentration of half-maximal effect.

SMILES | Sm TGR block | SARS PLP yeast | Pf growth 96h | AmpC detergent | Pf growth 48h | AmpC no deterg
CC(C)c1ccc(NC(=O)C2CCCN(S(=O)(=O)c3ccc4[nH]c(=O)ccc4c3)C2)cc1 (stereo not given) | 4% | x | x | 16% | x | x
CC(=O)c1ccc(-n2c(SCC(=O)c3c[nH]c4ccccc34)nc3ccccc3c2=O)cc1 | u | 19% | u | 8% | 12µM* | -3%
COc1ccc(OC2C(=O)N(Cc3ccc(F)cc3)C2c2ccc(OC)c(OC)c2)cc1 (stereo not given) | 16% | 2% | u | -4% | u | 62%
Nn1cnc2scc(-c3ccco3)c2c1=O | 35µM* | 0% | 23% | 6% | 28% | -16%
O=c1oc2ccccc2c(N2CCCCC2)c1CN1CCCC1 | -14% | 6% | u | u | u | -14%
CCOC(=O)C1(CCOc2ccccc2)CCN(Cc2cccc(OC)c2O)CC1 | -4% | 3% | -22% | -14% | 0.59µM* | 43%
CC(C)c1ccccc1OCC(=O)Nc1ccccc1C(=O)N1CCOCC1 | -19% | 0% | 36% | -9% | u | 45%
COc1cccc2[nH]c(C(=O)NCC3CCCO3)cc12 (stereo not given) | 4% | -1% | 33% | -4% | 16% | -7%
CSc1nc(C(C)C)ccc1CNC(=O)CC(C)c1ccccc1 (stereo not given) | -1% | -3% | 15% | -2% | u | -3%
CCOc1ccc(NC(=O)CC2C(=O)NCCN2C(=O)Nc2ccccc2)cc1 (stereo not given) | 4% | -4% | 15µM* | -2% | 5% | 70%
Cc1cc(NC(=O)CSc2nnc(Cc3ccccc3)n2C)no1 | 4% | -5% | i | 0% | -11% | -11%
O=C(NCc1cccc(Cl)c1)c1ccc(N2CC3CC(C2)c2cccc(=O)n2C3)c(NC(=O)c2cccnc2)c1 (stereo not given) | -9% | 13% | -14% | -9% | u | 153%
N#CC1=C(N)OC2=C(CC/C2=C\c2ccccc2)C1c1ccccc1 (stereo not given) | 11µM* | -2% | 104% | 5% | u | 11µM*
CC(C)OC(=O)CSc1nnc(-c2cnccn2)n1-c1ccc(Cl)cc1 | 4% | 0% | 15µM* | u | u | 80%
CC(C)(C)OC(=O)N1CCC(c2c(C(=O)NCCN3CCc4ccccc4C3)cnn2-c2ccc(F)cc2)CC1 | 1% | x | x | -4% | x | x
O=C(Nc1ccc(F)c(Cl)c1)C1CCCN(c2ncnc3onc(-c4ccc(F)cc4)c23)C1 (stereo not given) | 50µM* | x | x | -7% | x | x
CC(C)COc1ccc(C(=O)Nc2cc(-c3ccccc3)no2)cc1 | 7% | x | x | 12% | x | x
CCN(CC)CCCNC(=O)c1sc2nc3n(c(=O)c2c1C)CCCCC3 | 12% | x | x | 3% | x | x
O=C(N/N=C\c1ccc([N+](=O)[O-])o1)c1cncc(Br)c1 | 35µM* | 0% | u | 1% | u | 0%
CCc1ccc(CN(C)CC(O)COc2cccc3ccccc23)cc1 (stereo not given) | -24% | -15% | u | u | 0% | 80%
COc1cccc(NC(=O)C(C)n2c(=O)cc(C(F)(F)F)c3c(C)nn(C)c32)c1 (stereo not given) | -3% | x | x | 27% | x | x
Cc1ccc(CN2C(=O)CN(C3CCC(C)CC3)C(=O)C2c2ccc(F)cc2)cc1 (stereo not given) | 7% | x | x | -6% | x | x
Cn1nc(C(=O)NNC(=O)c2ccccc2Br)c2ccccc2c1=O | -2% | -5% | -4% | 0% | -16% | -14%
Cc1ccc(-c2cc3ncc4c(n3n2)-c2ccccc2OC4)cc1 | -1% | x | x | -3% | x | x
CC(=O)Oc1ccc(C2=NN(c3ccccc3)C(c3ccccc3)C2)cc1 (stereo not given) | 9% | -2% | 11% | 0% | 12µM* | -21%
SMILES | Sm TGR block | SARS PLP yeast | Pf growth 96h | AmpC detergent | Pf growth 48h | AmpC no deterg
Cc1ccc(-c2cn3c(n2)sc2cc(C(=O)NC4CCCc5ccccc54)ccc23)cc1 (stereo not given) | 11% | x | x | -1% | x | x
Cc1cc(S(=O)(=O)Nc2c(NC3CCCCC3)c3ccccc3oc2=O)ccc1F | 10% | -12% | 10µM* | -2% | 12% | -27%
NC(=O)c1cc(-c2ccccc2)nc(N2CCCCCC2)n1 | -3% | -8% | 13µM* | -9% | 0% | -20%
Cc1ccc(CNC(=O)CSc2nc3c(sc4ccccc43)c(=O)n2CCCOC(C)C)cc1 | -5% | x | x | -2% | x | x
COc1cc(C(C)=O)ccc1OCC(O)CNCC1(N2CCCCC2)CCCCC1 (stereo not given) | 3% | 2% | 0% | u | -14% | -15%
NC(=O)C1=C[C@@H](c2ccc(C(F)(F)F)cc2)C[C@@H](OCc2ccc(CO)cc2)O1 | -26% | -1% | -5% | 8% | 3% | 74%
COc1ccccc1NC(=S)NCc1cccnc1 | -34% | 4% | u | 0% | 11% | -23%
O=C(NCC1CCCO1)c1cc2ccccc2[nH]1 (stereo not given) | -26% | 5% | u | -17% | 15% | -10%
COc1ccc(SCCN2CC[C@@H](C(C)(C)C)CCC2=O)cc1 | -14% | -5% | u | 1% | 0% | 38%
CC1Cc2cc(S(=O)(=O)N3CCCCC3)ccc2N1C(=O)C1CCC1 (stereo not given) | -9% | 2% | u | 1% | u | 27%
COc1ccc2c(c1)c1c(c(=O)n(-c3cc(Cl)ccc3C)c(=O)n1Cc1ccc(F)cc1)n2C | 0% | x | x | -1% | x | x
CCOC(=O)c1c(NC(=O)COC(=O)c2ccc(C)s2)sc2c1CC(C)(C)NC2(C)C | 0% | 0% | 4% | 0% | -6% | 24%
CC1CN(CC(O)COC(c2ccc(Cl)cc2)c2ccc(Cl)cc2)CC(C)O1 (stereo not given) | -4% | -19% | u | -2% | 3.7µM* | 200%
Nc1nc(C23CC4CC(CC(C4)C2)C3)[nH]c(=O)n1 | 6% | 1% | -19% | 5% | -21% | -29%
CCOc1ccc(CN2CCNC(=O)C2CC(=O)NCCc2ccccn2)cc1 (stereo not given) | u | -1% | 31% | 6% | 11% | 21%
COc1ccc(C(CNC(=O)c2ccc(OCc3c(C)noc3C)cc2)N2CCCC2)cc1 (stereo not given) | -24% | -6% | 3.7µM* | -2% | 4.7µM* | 62%
CCCn1c(SCc2nc(-c3ccc(OC)cc3OC)no2)nnc1-c1ccc(Cl)cc1 | -1% | x | x | 2% | x | x
Cc1ccc2[nH]c(=O)c(CN(Cc3cccs3)Cc3nnnn3Cc3ccccc3)cc2c1 | 0% | 0% | -13% | u | 12µM* | 0%
CCN(CC)S(=O)(=O)c1ccc(Cl)c(NC(=S)NC(=O)C2CCCC2)c1 | -26% | 5% | u | -1% | 13µM* | -26%
Cc1cc(NC(=O)c2sc(Nc3ccc(F)c(Cl)c3)nc2N)no1 | -4% | 1% | 43% | -3% | -28% | 20µM*
CCn1c(CCNC(=O)c2ccco2)nc2ccccc21 | -7% | 2% | 9.3µM* | -3% | -8% | -10%

Bioassay records (PubChem BioAssay)
